Sampled rows, rich in hits. Any-hit rate of the full collection: about 11%.
HPGD block = qHTS Assay for Inhibitors of HPGD (15-Hydroxyprostaglandin Dehydrogenase). 15-hydroxyprostaglandin dehydrogenase [NAD(+)] (Homo sapiens), P15428. purified HPGD, NADH fluorescence kinetic, PGE2 substrate. Potency, µM, without a hit: top-dose activity change, negative = inhibition, actives largely listed as inhibitors. hit rate 4.3% among 150,000; further: potency means the concentration at half of the fitted maximal effect
Target sequence (P15428 whole entry, looked up): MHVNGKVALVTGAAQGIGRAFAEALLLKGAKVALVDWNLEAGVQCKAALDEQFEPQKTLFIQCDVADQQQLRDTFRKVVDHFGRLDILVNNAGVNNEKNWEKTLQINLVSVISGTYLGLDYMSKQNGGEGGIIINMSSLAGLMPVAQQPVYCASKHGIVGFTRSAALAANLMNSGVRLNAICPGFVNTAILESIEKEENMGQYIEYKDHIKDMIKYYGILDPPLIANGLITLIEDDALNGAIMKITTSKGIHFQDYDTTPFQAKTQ
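NADH formation kinetics: reaction with 30 uM PGE2 and 1 mM NAD+ (final), 20 nM enzyme, Tris-HCl pH 8 with Tween 20, after 15 min compound preincubation at room temperature. Fluorescence change, last versus first of five reads.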
PNC assembly inh = High Content Assay for Compounds that inhibit the Assembly of the Perinucleolar Compartment; PC3M PTB-GFP, PNC prevalence imaging, 16 h; hits give low values; activity change (PNC), negative = inhibition, % at 10 µM; hit rate 3.1% among 140,000; AID 2417, 2010;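 active means readout at or below -70, meaning at least 70% loss of cells showing the perinucleolar compartment, a nuclear body marking cancer cells; inconclusive means readout between -30 and a set limit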;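 further: plate controls were DMSO wells for no effect and camptothecin positive control wells for full effect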
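Compounds are pinned in duplicate onto adhered PC3M cells stably expressing GFP-tagged PTB and incubated 16 h at 37 C. Cells are then fixed, nuclei stained with Hoechst, and PNC-positive cells counted.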
ALDH1A1 block = qHTS Assay for Inhibitors of Aldehyde Dehydrogenase 1 (ALDH1A1) | Potency, µM (doses to about 75.3 µM), inactives show top-dose activity, negative = inhibition, actives largely listed as inhibitors | hit rate 7.3% among 220,000 | Purified ALDH1A1, NADH fluorescence, propionaldehyde substrate;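 further: potency means the concentration at half of the fitted maximal effect; plate controls were no enzyme wells and a reference inhibitor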
* hit, by the source's call; u = inconclusive; x = not tested or not shown; [ ] = dose if it differs, or a comment. Unless noted, the call rests on the fitted dose curve; in most records, active means well fitted inhibition curve with a large enough effect (not every such curve was filed as active); inconclusive means small, poorly fitted or top-dose-only effect, or another doubt; inactive means no such curve, though single readings can be large or run the other way. Unless noted, on the % scale 0 is the no-effect control and ±100 the full control effect.

SMILES	HPGD block	PNC assembly inh	ALDH1A1 block
O=[N+]([O-])c1ccc(N2CCC(=NOCc3ccc(Cl)cc3)CC2)cc1	-16.2%	82.5	12.6µM*
Cc1[nH]c(C(=O)N/N=C/c2ccc(C(=O)O)cc2)c(C)c1C(=O)N/N=C/c1ccc(C(=O)O)cc1	-12.2%	u	2.1%
COc1ccc2c(c1)CCCC21SC(NC(C)=O)=NN1C(C)=O (centres undefined)	x	x	-0.2%
CCN(CC)c1ccc(C2C(C(=O)OC)=C(C)NC(C)=C2C(=O)OC)cc1	u	-17.8	u
Cc1nnc(N2CCOCC2)c2nn(-c3cccc(Cl)c3)c(C)c12	-11.5%	u	-4.5%
COc1cc(C(C)=O)ccc1COc1ccc(C(=O)OC(C)C(=O)NC(N)=O)cc1OC (centres undefined)	-1.3%	u	3.6%
COCCCn1c(SCC(=O)Nc2sc3c(c2C#N)CCCC3)nnc1-c1ccncc1	u	-0.1	20µM*
CC(C)C[C@@H](N)C(=O)Nc1ccc2ccccc2c1	-9.4%	x	4.1%[13.5 µM]
Cc1nc2ccccc2c(=O)n1NS(C)(=O)=O	-8.5%	-112.2*	10.7%
CC(C)CCNC(=O)C(=O)Nc1ccccc1	x	x	4.1%
COc1cc(C(=O)Oc2ccc3c(OC)c4ccoc4nc3c2OC)cc(OC)c1OC	-8.7%	x	3.8%
O=C1NN=C(CSc2n[nH]c(=S)s2)CS1	x	x	3.55µM*
COc1cc(C(=S)N2CCOCC2)ccc1OS(=O)(=O)c1ccc(NC(C)=O)cc1	-9.4%	-15.4	3.7%
Cc1ccc(S(=O)(=O)C2CS(=O)(=O)CC2O)cc1 (centres undefined)	-6.8%	u	3.0%
Cc1cc(CNC(=O)[C@H](C)[C@H]2C[C@]2(C)[C@H](NC(=O)OCc2ccccc2)c2ccccc2)nn1C	-8.8%	x	3.98µM*
CN1CCN(C(=S)Nc2cc([N+](=O)[O-])ccc2Cl)CC1	-10.9%	-24.3	20µM*
CCOC(=O)C1CCN(C(=S)Nc2ccc(S(N)(=O)=O)cc2)CC1	28.2µM*	4.0	15µM*
COc1ccccc1CC(=O)NNS(=O)(=O)c1ccc([N+](=O)[O-])cc1	x	x	0.7%
Cc1ccc(C(=O)Oc2oc(-c3ccco3)nc2C=Nc2ccccc2)cc1	7.08µM*	1.8	u
Cn1ccnc1SCC(=O)Nc1cccc2ccccc12	25.1µM*	u	-0.1%
COc1ccc(/C=C/C(=O)Nc2cccc(N3CCOCC3)c2)cc1OC	-17.6%	u	-2.5%
CSCCC(NC(=O)/C(=C/c1ccc(F)cc1)NC(C)=O)C(=O)O (centres undefined)	x	x	-2.8%
Cc1c(C(=O)NCCN2CCOCC2)oc2ccc(S(=O)(=O)N3CCCCCC3)cc12	-16.9%	u	25.1µM*
COc1ccc(NC(=O)C2C(c3ccccc3)C2(Cl)Cl)cc1 (centres undefined)	x	x	1.3%
Cc1ccc(C(=O)N/N=C2\CC3CC=CC23)c(C)c1 (centres undefined)	x	x	5.0%
SMILES	HPGD block	PNC assembly inh	ALDH1A1 block
CCOC(=O)N1CCN(C(=O)COc2ccc(Cl)cc2)CC1	6.3%	u	2.5%
CN1CCC(=NNC(=O)c2cc(-c3ccc(Cl)cc3)n[nH]2)CC1	x	x	-9.9%
CCOc1ccc(NC(=O)Cc2ccccc2)cc1	12.6µM*	21.2	1.7%
CCOC(=O)C1=C(C)Nc2nnnn2C1c1ccc(OC)c(Br)c1 (centres undefined)	-21.3%	-18.9	-7.1%
CCCCC(=O)Nc1ccc(NC(=O)c2ccccc2[N+](=O)[O-])cc1OC	-7.4%	90.6	8.5%
Cc1cc(C)c(C#N)c(Cl)n1	-4.4%	18.5	4.2%
CCN(CC)S(=O)(=O)c1ccc2c(c1)nc(CCC(=O)O)n2CC	x	x	6.2%
C#CCOC(=O)Nc1ccc(=O)n(Cc2c(Cl)cccc2Cl)c1	u	-2.8	u
COc1cccc(NC(=O)CN2C(=O)C3(OCCCO3)c3ccccc32)c1	0.1%	-3.3	u
COc1ccc2nc(S(=O)Cc3ncc(C)c(OC)c3C)[nH]c2c1 (centres undefined)	28.2µM*	-17.0	-2.0%[20.9 µM]
CC(c1ccccc1)C1C(C#N)=C(N)SC(N)=C1C#N (centres undefined)	x	7.0	20µM*
CN(CC(=O)O)c1ccc(C(F)(F)F)cc1[N+](=O)[O-]	x	x	-6.1%
O=C(N/N=C/c1ccc(Cl)cc1Cl)C(=O)NC1CC1	x	x	-12.0%
CCOC(=O)N/N=C1/C[C@@H](O)[C@@H](O)[C@@H]2[C@@H]3C(=O)N(Cc4ccccc4)C(=O)[C@H]3CC[C@@H]12	x	x	6.2%[13.5 µM]
Fc1ccc(/C=N/NC(=S)Nc2cccnc2)cc1	x	x	22.4µM*
O=C(Nc1ccccc1)N1CCc2scc[n+]2-c2ccccc21	-7.6%	-2.9	u
Cc1c(-c2cc(C(=O)O)on2)cnn1C	x	x	0.5%
Cc1ccc(OCCNC(=O)/C=C/c2ccco2)cc1C	x	x	11.2µM*
